Assay results taken from PubChem BioAssay AID1159580 (chemical genetic matrix, 2015).
Screen size: about 5,500 compounds; about 2,000 (36%) were called active. Not shown: some 18% with an inconclusive outcome. Rule as the data show it: active = normalized growth mostly below about 0.91 (no sharp cut-off); inconclusive = no clear call, values can overlap the other calls; inactive = mostly above about 0.92. The list shows a part of the results.

Experiment: chemical genetic growth profiling, strain panel (AID 1159580);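 also: tested at 20 µM; growth read once vehicle control cultures reached saturation at 30 °C; 1 = growth at the plate median or of vehicle wells; lower values mean less growth of the strain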
Conditions: growth OD
[1] = S. cerevisiae deletion strains, locus YMR263W, strain SAP30, active compounds read low
[2] = S. cerevisiae deletion strains, locus YNL153C, strain GIM3, active compounds read low
[3] = S. cerevisiae deletion strains, locus YAL013W, strain DEP1, active compounds read low
[4] = S. cerevisiae deletion strains, locus YBR229C, strain ROT2, active compounds read low
[5] = S. cerevisiae deletion strains, locus YDL101C, strain DUN1, active compounds read low
[6] = S. cerevisiae deletion strains, locus YDR150W, strain NUM1, active compounds read low
[7] = S. cerevisiae deletion strains, locus YEL061C, strain CIN8, active compounds read low
[8] = S. cerevisiae deletion strains, locus YGR078C, strain PAC10, active compounds read low
[9] = S. cerevisiae deletion strains, locus YHR030C, strain SLT2, active compounds read low
[10] = S. cerevisiae deletion strains, locus YHR087W, strain rtc3, active compounds read low
[11] = S. cerevisiae deletion strains, locus YJL187C, strain SWE1, active compounds read low
[12] = S. cerevisiae deletion strains, locus YJR043C, strain POL32, active compounds read low
[13] = S. cerevisiae deletion strains, locus YJR075W, strain HOC1, active compounds read low
[14] = S. cerevisiae deletion strains, locus YLR039C, strain RIC1, active compounds read low
[15] = S. cerevisiae deletion strains, locus YLR058C, strain SHM2 (second series), active compounds read low
[16] = S. cerevisiae deletion strains, locus YLR085C, strain ARP6, active compounds read low
[17] = S. cerevisiae deletion strains, locus YLR262C, strain YPT6, active compounds read low
[18] = S. cerevisiae deletion strains, locus YML094W, strain GIM5, active compounds read low
[19] = S. cerevisiae deletion strains, locus YMR219W, strain ESC1, active compounds read low
[20] = S. cerevisiae deletion strains, locus YNL298W, strain CLA4 (second series), active compounds read low
[21] = S. cerevisiae deletion strains, locus YNL322C, strain KRE1, active compounds read low
[22] = S. cerevisiae deletion strains, locus YNR030W, strain Alg12, active compounds read low
[23] = S. cerevisiae deletion strains, locus YPL055C, strain LGE1, active compounds read low
[24] = S. cerevisiae deletion strains, locus YPL241C, strain CIN2, active compounds read low
[25] = S. cerevisiae deletion strains, locus YPR135W, strain CTF4, active compounds read low

Measured: normalized growth

Nc1nc(OCc2ccccc2)c2[nH]cnc2n1
inactive: S. cerevisiae deletion strains, locus YAL040C, strain CLN3, active compounds read low 0.994 | S. cerevisiae deletion strains, locus YCL061C, strain MRC1 (second series), active compounds read low 1 | S. cerevisiae deletion strains, locus YDR363W, strain ESC2, active compounds read low 1.02 | S. cerevisiae deletion strains, locus YER002W, strain NOP16, active compounds read low 1 | [1] 1 | [2] 0.999 | S. cerevisiae deletion strains, locus YNL175C, strain NOP13, active compounds read low 0.982 | S. cerevisiae deletion strains, locus YNL197C, strain WHI3, active compounds read low 0.984 | S. cerevisiae deletion strains, locus YNL224C, strain SQS1, active compounds read low 1.02 | S. cerevisiae deletion strains, locus YOR083W, strain WHI5 (second series), active compounds read low 1.01

O=[N+]([O-])c1cc(C(F)(F)F)c(N2CCCCC2)cc1N1CCCCC1
inactive: [3] 0.996 | [4] 0.994 | [5] 1.03 | [6] 1.01 | [7] 0.967 | [8] 1.01 | [9] 1.01 | [10] 0.98 | [11] 0.977 | [12] 1.01 | [13] 0.996 | [14] 0.864 | [15] 0.974 | [16] 0.915 | [17] 0.972 | [18] 0.973 | [19] 0.983 | [1] 1.01 | S. cerevisiae deletion strains, locus YMR307W, strain GAS1, active compounds read low 1.02 | [2] 1.03 | [20] 1.03 | [21] 0.989 | [22] 0.989 | [23] 0.978 | [24] 1.02 | [25] 0.977 | S. cerevisiae strains, strain wild type, active compounds read low 0.992

O=[N+]([O-])c1ccc(N2CCCCC2)nc1N1CCCCC1
active: [9] 0.587 | [14] 0.581 | [16] 0.568 | [17] 0.59 | [19] 0.944 | [2] 0.909 | [21] 0.921 | [24] 0.803 | [25] 0.587
inactive: [3] 0.967 | [4] 0.96 | [5] 0.978 | [6] 0.961 | [7] 0.95 | [8] 0.963 | S. cerevisiae deletion strains, locus YGR229C, strain SMI1, active compounds read low 0.961 | [10] 0.943 | [11] 0.954 | [12] 0.977 | [13] 0.914 | [15] 0.954 | [18] 0.9 | [1] 0.95 | [20] 0.906 | [22] 0.89 | [23] 0.908
